# D2 ag-1 = HTS Assay for Allosteric Agonists of the Human D2 Dopamine Receptor: Primary Screen for Agonists; HEK293 T-REx D2 cells, calcium flux agonist mode; activation, % at 2 µM; actives 0.53% (n = 340,000);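 active = activation over 3 SD above normal in the single-dose calcium agonist read, cut at about 30% in these data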
# Target sequence (P14416 whole entry, looked up): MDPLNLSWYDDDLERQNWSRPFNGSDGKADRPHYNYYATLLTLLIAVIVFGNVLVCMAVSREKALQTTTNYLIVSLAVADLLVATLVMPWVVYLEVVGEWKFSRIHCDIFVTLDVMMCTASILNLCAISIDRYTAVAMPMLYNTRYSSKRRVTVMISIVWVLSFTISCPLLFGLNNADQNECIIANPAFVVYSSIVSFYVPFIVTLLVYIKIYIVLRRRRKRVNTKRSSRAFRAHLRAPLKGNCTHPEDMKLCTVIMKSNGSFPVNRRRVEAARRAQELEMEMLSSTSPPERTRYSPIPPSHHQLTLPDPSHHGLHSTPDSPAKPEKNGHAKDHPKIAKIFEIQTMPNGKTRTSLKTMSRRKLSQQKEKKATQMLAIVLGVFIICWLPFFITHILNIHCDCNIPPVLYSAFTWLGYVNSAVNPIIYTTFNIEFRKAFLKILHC
#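 Agonism is scored from calcium flux in a force-coupled, inducible HEK293 cell line expressing D2, read kinetically for 180 s after compound addition against dopamine controls.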
# D2 PAM-1 = HTS Assay for Positive Allosteric Modulators of the Human D2 Dopamine Receptor: Primary Screen for Potentiators. D(2) dopamine receptor (Homo sapiens), P14416. HEK293 T-REx D2, calcium flux, EC20 dopamine potentiation. potentiation, % at 10 µM. actives 0.34% (n = 340,000);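 active = potentiation over 3 SD above the plate norm, cut at about 30% in these data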
#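 Potentiation of an EC20 dopamine calcium response measured kinetically over 180 s, after a preceding 180 s compound-only read flagging agonists. Cells: inducible Hek293 Trex D2 line, 4000/well, cultured overnight at 30 C before dye loading.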
# D2 ag-2 = Beta-Arrestin HTS for Positive Allosteric Modulators of the Human D2 Dopamine Receptor: Agonists; D(2) dopamine receptor (Homo sapiens), P14416; DiscoveRx PathHunter D2 beta-arrestin, luminescence, 90 min; 100% = 57 uM dopamine signal; activation, % (concentration not given with the values); actives 0.084% (n = 360,000); AID 624465, 2012; in the data active = activation above about 40%
#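 Agonist mode: compounds alone added to overnight-plated D2 PathHunter cells for 90 min at 37 C, with 57 uM final dopamine (EC100) defining full response. Beta-arrestin recruitment detected by chemiluminescent reagent, read after 1 h at ambient temperature.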
# D2 antagonist = HTS Assay for Allosteric Antagonists of the Human D2 Dopamine Receptor: Primary Screen for Antagonists; D(2) dopamine receptor (Homo sapiens), P14416; HEK293 TREx D2 cells, calcium flux, dopamine EC80; inhibition, % at 10 µM; actives 2% (n = 340,000); AID 485344, 2010; in the data active = inhibition above about 30%; inactive = below that, where a call was filed
#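 Calcium flux kinetic readout in an inducible HEK293 TREx D2 line plated overnight at 30 C. After 180 s compound exposure, an EC80 dopamine challenge follows with another 180 s kinetic read to detect antagonism.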
# D2 PAM-2 = Beta-Arrestin HTS for Positive Allosteric Modulators of the Human D2 Dopamine Receptor: Potentiators; D(2) dopamine receptor (Homo sapiens), P14416; DiscoveRx D2 beta-arrestin cells, luminescence, 90 min; 100% = 57 uM dopamine signal; potentiation, % (concentration not given with the values); actives 0.23% (n = 360,000); in the data active = potentiation above about 50%
#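 D2 cells co-treated with compound plus 50 nM dopamine (EC20) for 90 min at 37 deg C to detect potentiation. Beta-arrestin recruitment was read as enzyme-fragment luminescence after 1 h at ambient temperature. Full response was set by 57 uM dopamine.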
# A number is an active result; – = inactive; ? = inconclusive; · = no result shown. Sampled rows, rich in hits. Any-hit rate of the full collection: about 2.4%.
SMILES,D2 ag-1,D2 PAM-1,D2 ag-2,D2 antagonist,D2 PAM-2
CCOC(=O)CSc1nc2c(sc(=S)n2-c2ccc(OCC)cc2)c(=O)[nH]1,–,–,–,–,–
Cc1sc2ncnc(NCC3(N4CCOCC4)CCCCC3)c2c1C,–,30,–,–,–
COc1ccccc1N1CCN(CC(O)COc2ccc3c(c2)CCC3)CC1 (stereo unspecified),–,–,–,80,–
Cc1cccc(Cn2c(=O)n(CC3CCC(C(=O)N4CCC(C)CC4)CC3)c(=O)c3sccc32)c1 (stereo unspecified),–,–,·,·,·
NCCCNc1nc(N)c([N+](=O)[O-])c(NC2CCCCC2)n1,–,–,–,–,–
CCCn1nc(C(=O)NCc2ccc3c(c2)OCO3)c2ccccc2c1=O,–,38.7,–,–,–
COc1ccc(CNC(=O)Cn2c(=O)oc3cc(S(=O)(=O)NCc4ccccc4)ccc32)cc1,–,–,·,·,·
Nc1cnccc1C(=O)O,–,–,?,43,?
CCc1cc(=O)oc2c(CN3CCN(C)CC3)c(O)c(Cl)cc12,–,35,–,–,–
CCOC(=O)C1=C(C)NC2=C(C(=O)CCC2)C1c1coc2ccccc2c1=O (stereo unspecified),–,–,–,–,–
CCC(=O)NCCSc1c[nH]c2ccccc12,–,–,–,–,–
CCOC(=O)c1c(C)oc2c1cc(O)c1ccccc12,–,–,–,–,58
Cn1c(NCc2ccccc2F)nc2cc(-c3cccc(Cl)c3)sc2c1=O,·,·,–,·,–
O=C(COC(=O)CCN1C(=O)C2CC=CCC2C1=O)NCCc1ccc(F)cc1 (stereo unspecified),–,–,–,37,–
Cc1ccc(S(=O)(=O)c2[nH]c(-c3ccccc3)nc2SCC(N)=O)cc1,–,–,·,·,·
O=C(Cn1nnc(-c2ccc(C(F)(F)F)cc2)n1)NCCc1ccccc1,–,–,·,·,·
CSc1ccccc1NC(=O)Nc1ccc(F)c(Cl)c1,–,–,–,43,–
CC1(C(=O)NS(=O)(=O)C2CC2)CCN(C(=O)c2cc(F)cc(F)c2)C1 (stereo unspecified),·,·,–,·,–
COc1ccc(-c2noc(-c3nnn(-c4ccc(C)cc4C)c3C)n2)cc1,–,–,·,·,·
COC(=O)c1cc(S(=O)(=O)n2nc(C)c(Br)c2C)c(Cl)cc1Cl,–,–,–,–,54
CCC(=O)N1CCc2cc(Br)cc(S(=O)(=O)CCC(=O)NCCc3cccc(C)c3)c21,–,–,·,·,·
Cc1cc(C)c(C#N)c(SCc2ccccc2C)n1,–,–,–,34,–
Cc1cccc(C)c1NC(=O)CN1C(=O)C2CC=CCC2C1=O (stereo unspecified),–,–,–,57,–
COc1ccc(-c2nnc(SCC(=O)Oc3cc(C)ccc3C)o2)cc1,–,–,·,·,·
CCOC(=O)c1nc(Nc2ccc(C(=O)OCC(C)C)cc2)c2ccccc2n1,–,–,·,·,·
SMILES,D2 ag-1,D2 PAM-1,D2 ag-2,D2 antagonist,D2 PAM-2
CC(C)CCNC(=O)c1cnc2sc(N3CCCCC3)nn2c1=O,–,–,·,·,·
CC(NC(=O)CSc1ccccc1)c1ccccc1 (stereo unspecified),·,·,–,·,–
Cc1ccc(C(=O)NCCc2c[nH]c3ccccc23)c(C)c1,–,–,–,73.8,–
O=C(Nc1cccnc1)c1ccc2snnc2c1,–,–,–,35,–
CCOc1ccc(C(=O)NCC(=O)OCc2c(C)noc2C)cc1OCC,–,–,–,37,–
CCCCNC(=O)[C@@](CC)(ONc1ccccc1C(F)(F)F)c1cccc2ccccc12,–,–,–,–,–
CCC(=O)NCCc1nc2cc(NC(=O)c3cccc([N+](=O)[O-])c3)ccc2n1C,–,–,–,–,–
N#Cc1c(NC(=O)CSc2nc(-c3ccco3)cc(C(F)(F)F)n2)sc2c1CCCC2,–,44,–,–,–
Cc1ccccc1CC(=O)NC1CCN(Cc2ccccc2)CC1,–,–,–,56.1,–
CC1CCC(NC(=O)CCNS(=O)(=O)c2ccccc2)CC1 (stereo unspecified),–,–,–,–,–
O=C(CCN1C(=O)C2C3C=CC(C3)C2C1=O)N1CC(=O)N(CCc2ccccc2)C(=O)C1 (stereo unspecified),–,–,–,31,–
S=C1SCN(Cc2ccccn2)CN1Cc1ccco1,–,–,–,36,–
N#CC1=C(N)N2C(=C(C#N)C1c1cccc(Br)c1)Nc1ccccc12 (stereo unspecified),–,–,–,39,–
Cc1nc(SCC(=O)Nc2ccccc2Cl)oc1C,–,–,–,31,–
CCOc1ccc(CCNC(=O)c2nn(C)c3c2CSc2ccc(C)cc2-3)cc1OCC,·,–,·,·,·
Cc1ccc(C)c(C(=O)O/N=C(\N)c2ccc(Br)cc2)c1,–,–,–,–,57
CC(C)NC(=O)/C(C#N)=C\c1ccc(N(C)C)o1,–,–,–,40,–
Cc1ccccc1N1C(=O)CC(Nc2ccc3c(c2)OCO3)C1=O (stereo unspecified),–,–,–,31.4,–
C[C@@H]1CN([C@H](C)CO)C(=O)c2cccc(NS(=O)(=O)c3ccccc3)c2O[C@H]1CN(C)C,·,·,–,·,·
CCOc1ccc(-n2c(Cc3cc(=O)[nH]c(=O)[nH]3)nnc2SCC)cc1,–,–,–,40,–
COc1ccc(CNC(=O)c2cc(-c3ccc(OC)c(OC)c3)nc3n[nH]c(-c4ccc(C)cc4)c23)cc1,–,–,·,·,·
CSc1nnc(NC(=O)c2cccc(S(=O)(=O)N3CCOCC3)c2)s1,–,–,–,–,–
O=C(c1cncc(Br)c1)N1CCN(c2ccc(N3CCOCC3)nn2)CC1,–,–,–,–,–
Cc1nn(-c2nc(-c3ccc(F)cc3)cc(C(F)(F)F)n2)c(C)c1Br,–,–,·,·,·
CC1CCc2c(sc(NC(=O)c3cc(-c4cccc(Cl)c4)on3)c2C(N)=O)C1 (stereo unspecified),–,–,·,·,·
CCCC(=O)NCC(c1ccc2c(c1)OCO2)N1CCN(c2ccccc2)CC1 (stereo unspecified),–,–,·,·,·
Clc1ccc(Nc2ncnc3ccc(Br)cc23)cc1,–,–,–,34,–
COc1ccccc1-c1cc(C(=O)N/N=C/c2cccs2)c2ccccc2n1,–,–,–,72,–
O=C(NCc1ccco1)c1cccc2c1C(=O)c1ccc(N3CCCC3)cc1S2(=O)=O,·,·,–,·,–
O=C(NCCS(=O)(=O)N1CCN(c2ccccc2)CC1)C1CC(=O)N(c2ccc(F)cc2)C1 (stereo unspecified),–,–,–,32,–

# Source: PubChem BioAssay (National Center for Advancing Translational Sciences (NCATS))
